# Source: PubChem BioAssay (NCATS)
# Inconclusive results are not listed. Entries that show only a call come without a potency. Calls of active or inactive are those of the source. Unless noted, calls come from the whole dose curve; as a rule, active = well fitted curve in the direction sought with a large enough effect; inconclusive = small, poorly fitted or top-dose-only effect, or another doubt; inactive = no such curve, though single readings can be large; an effect the other way counts as inactive or inconclusive.
# Experiments:
# [1] = NCATS anti-infectives library activity on the primary C. elegans qHTS viability assay (AID 1745855; calls by dose curve; note: potency is the fitted concentration of half-maximal effect)
# How it was run: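 Viability read-out is GFP fluorescence of PE254-GFP-FLuc C. elegans, measured by laser cytometry (488 nm) at day 0, 3 and 7. Ten L1 worms per well were incubated 7 days at 21 °C with compounds and bacterial capsules in S medium.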
# [2] = NCATS anti-infectives library activity on HEK293 viability as a counter-qHTS vs the C. elegans viability qHTS (AID 1745854);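 note: HEK293 cells exposed to compounds for 24 hr before the viability read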; note: potency is the fitted concentration of half-maximal effect
# How it was run: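 Compounds were acoustically plated (several concentrations, 1:5, final up to 41.7 uM), then 1500 HEK293 cells added per well and incubated 24 hr at 37C, 5% CO2. CellTiter-Glo was added and luminescence read after 10 min.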
# [3] = Viability counterscreen for antagonist of constitutive androstane receptor (CAR) against the NCATS DSHEA and TCM libraries (AID 1794837);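 note: compound exposure lasted 24 h before viability reading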
# Source text: Assay Development and Screening Technology Laboratory (ADST)
# National Center for Advancing Translational Sciences (NCATS), Rockville, MD
# National Institute of Health (NIH), Bethesda, Maryland
# Dietary Supplements and Natural Products have minor oversight of their safety and efficacy. We assembled a collection of Dietary Supplements and Natural Products (DSNP) as well as Traditional Chinese Medicinal (TCM) Plant extracts, which were screened against an in vitro panel of assays, including a liver cytochrome p450 enzyme panel, CAR/PXR signaling pathways, and P-gp transporter assays, to assess their activity. This pipeline facilitated the interrogation of Natural Product-Drug Interaction (NaPDI) through prominent metabolizing pathways. In addition, we compared the activity profiles of the DSNP/TCM substances with those of an approved drug collection. Many of the approved drugs have well-annotated mechanisms of action (MOA) while the MOAs for most of the DSNP and TCM samples remain unknown. Based on the premise that compounds with similar activity profiles tend to share similar targets or MOA, we clustered the library activity profiles to identify overlap with the NCATS Pharmaceutical Collection to predict the MOAs of the DSNP/TCM substances. Overall, we highlight four significant bioactivity profiles (measured by p-values) as examples of this prediction.
# To this end, we profiled both collections for potential CAR and/or PXR activity, employing a previously published 1536-well qHTS assay.
# PROTOCOL TABLE (as described by Inglese J, Shamu CE and Guy RK. 2007)
# SEQUENCE No. (e.g., 1, 2, 3, etc.); […] (e.g., Cells, Incubation, Reagent, etc.); VALUE; DESCRIPTION.
# 1; Cells; 4 uL; 1536-well white Greiner assay plate.
# 2; Incubation; 5 hours; 37C, 95% humidity, 5% CO2.
# 3; Compounds; 23 nL; Kalypsis pin tool (Wako USA) equipped with 1536-well pin head to transfer to the assay plates.
# 4; Reagent; 1 uL; 48 uM CITCO (final concentration).
# 5; Incubation; 24 hours; 37C, 5% CO2.
# 6; Detection Reagent 1; 1 uL; CellTiter-Fluor (Promega).
# 7; Incubation; 1 hour; 37C, 5% CO2.
# 8; Detector 1; Fluorescence intensity; ViewLux plate reader (excitation 405 nm, emission 540 nm).
# 9; Detection Reagent 2; 4 uL; ONE-Glo Luciferase reagent (Promega).
# 10; Incubation; 30 min; room temperature.
# 11; Detector 2; Luminescence intensity; ViewLux.
# NOTES (numbers refer to Sequence numbers above)
# 1. 4 uL of HepG2-CYP2B6-hCAR cells at 6.25 x 10^5 cells/mL (2,500 cells/well) were dispensed using a Multidrop Combi dispenser in tissue culture-treated 1536-well white assay plates (Greiner Bio-One) in the same culture media, without geneticin and blasticidin included.
# 2. Plates were incubated for 5 hours at 37C, 95% humidity, and 5% CO2 to allow for cell attachment.
# 3. Compounds (final concentrations of most substances ranged from 15.6 nM to 31.9 uM), positive control (for antagonist mode: PK11195 with a final concentration range 2.8 nM to 92 uM), and toxicity control tetraoctyl ammonium bromide (final concentration of 92 uM) were transferred (23 nL) via pintool (Wako Automation).
# 4. After compound transfer, plates were dispensed with 1 uL of the known hCAR agonist 6-(4-Chlorophenyl)imidazo[2,1-b][1,3]thiazole-5-carbaldehyde O-(3,4-dichlorobenzyl)oxime (CITCO, final concentration of 48 uM) in the antagonist mode using a BioRAPTR FRDTM.
# 6. […]
# 8. Fluorescence intensity (Ex/Em = 405 nm/540 nm) is obtained using the ViewLux plate reader to determine cell viability. […]
# 10. Luminescence intensity is read using the ViewLux detector. […]
# [4] = Viability counterscreen for agonist of constitutive androstane receptor (CAR) against the NCATS DSHEA and TCM libraries (AID 1794838);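 note: cells exposed to compound for 24 h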
# How it was run: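 Cell viability, from CellTiter-Fluor fluorescence (405/540 nm), was scored after a 24 h, 37C exposure of HepG2 cells carrying CYP2B6 reporter and hCAR to test substances in presence of 0.75 uM PK11195.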
# [5] = target: Nuclear receptor subfamily 1 group I member 3 (Homo sapiens) (UniProt Q14994); experiment: Primary qHTS for agonist of constitutive androstane receptor (CAR) against the NCATS DSHEA and TCM libraries (AID 1794839);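 note: HepG2 cells expressing human CAR with a CYP2B6 reporter plus PK11195 antagonist; luciferase reporter luminescence read with ONE-Glo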
# Sequence of Nuclear receptor subfamily 1 group I member 3 (Homo sapiens) (Q14994 whole entry, looked up): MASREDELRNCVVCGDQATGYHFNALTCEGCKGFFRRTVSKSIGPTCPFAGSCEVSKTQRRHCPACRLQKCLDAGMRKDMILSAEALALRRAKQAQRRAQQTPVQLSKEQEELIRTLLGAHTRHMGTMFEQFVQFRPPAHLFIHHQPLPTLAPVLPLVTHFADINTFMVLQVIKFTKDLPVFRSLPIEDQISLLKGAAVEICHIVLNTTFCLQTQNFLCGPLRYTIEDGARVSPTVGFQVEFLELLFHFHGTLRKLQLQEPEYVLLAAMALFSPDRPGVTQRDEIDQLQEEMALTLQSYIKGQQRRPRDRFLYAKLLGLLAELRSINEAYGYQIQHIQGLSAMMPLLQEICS
# How it was run: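 Agonist mode in presence of hCAR antagonist PK11195 (0.75 µM final): test substances, 24 h, 37 °C, on HepG2-CYP2B6-hCAR cells. Same-well readouts: fluorescence viability, then ONE-Glo luminescence; CITCO as reference agonist.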
# [6] = HepG2 viability counterscreen (readout 2: ATP content) against the NCATS DSHEA and TCM libraries (AID 1794840);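 note: HepG2 cells exposed to substances for about 24 h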
# How it was run: (§1)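 Readout 1: cellular protease activity, GF-AFC substrate (25 uM final, 30 min, fluorescence 380/510 nm). Readout 2: ATP content by CellTiter-Glo luminescence after 30 min at RT. Both follow ~24 h exposure of HepG2 cells (1,000/well) to substances.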
# [7] = target: Nicotinamide N-methyltransferase (Homo sapiens) (UniProt P40261); experiment: Confirmatory Screen for Target Class Profiling of Small Molecule Inhibitors of Methyltransferases (AID 1745852); conditions: MTase-Glo luminescence, SAH detection, recombinant enzyme; measured here: NNMT max response; stronger effect = lower value
# Sequence of Nicotinamide N-methyltransferase (Homo sapiens) (P40261 whole entry, looked up): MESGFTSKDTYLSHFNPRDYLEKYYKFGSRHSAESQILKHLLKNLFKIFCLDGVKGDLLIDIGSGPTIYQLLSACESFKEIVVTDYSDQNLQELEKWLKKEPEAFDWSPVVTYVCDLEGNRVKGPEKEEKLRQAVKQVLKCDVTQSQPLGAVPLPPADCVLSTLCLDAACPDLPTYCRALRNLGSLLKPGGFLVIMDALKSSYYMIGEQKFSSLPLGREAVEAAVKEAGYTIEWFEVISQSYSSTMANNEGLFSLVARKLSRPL
# [8] = target: Phenylethanolamine N-methyltransferase (Homo sapiens) (UniProt P11086); experiment: as above; conditions: MTase-Glo luminescence, SAH detection, recombinant enzyme; measured here: PNMT max response; stronger effect = lower value
# Sequence of Phenylethanolamine N-methyltransferase (Homo sapiens) (P11086 whole entry, looked up): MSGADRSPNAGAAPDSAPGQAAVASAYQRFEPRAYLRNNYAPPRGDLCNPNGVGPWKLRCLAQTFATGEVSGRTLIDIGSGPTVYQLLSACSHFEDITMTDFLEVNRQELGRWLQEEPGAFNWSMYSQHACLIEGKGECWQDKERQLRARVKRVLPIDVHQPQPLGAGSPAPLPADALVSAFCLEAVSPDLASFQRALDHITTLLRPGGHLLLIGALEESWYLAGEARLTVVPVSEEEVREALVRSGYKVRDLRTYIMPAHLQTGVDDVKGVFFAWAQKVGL
# [9] = target: Metallo-beta-lactamase type 2 (Klebsiella pneumoniae) (UniProt C7C422); experiment: qHTS to identify inhibitors of the New Delhi Metallo-beta-lactamase (NDM): assay validation screen against the NCATS LOPAC Collection (AID 1794843);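 note: nitrocefin turnover by NDM-1 measured as 485 nm absorbance at plateau; series mostly up to about 38 µM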
# Sequence of Metallo-beta-lactamase type 2 (Klebsiella pneumoniae) (C7C422 whole entry, looked up): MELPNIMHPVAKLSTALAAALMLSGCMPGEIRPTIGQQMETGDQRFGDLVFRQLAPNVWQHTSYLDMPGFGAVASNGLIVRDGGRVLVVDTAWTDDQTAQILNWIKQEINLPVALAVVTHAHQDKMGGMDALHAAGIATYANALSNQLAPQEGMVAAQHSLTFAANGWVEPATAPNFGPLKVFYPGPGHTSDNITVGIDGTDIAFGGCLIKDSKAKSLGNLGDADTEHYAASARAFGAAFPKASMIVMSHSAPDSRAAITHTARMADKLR
# How it was run: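 Enzyme 2 nM final, 50 mM HEPES pH 7.0, 1 uM ZnSO4, 0.01% Tween20; cpds in DMSO, preincub w/ enzyme; + nitrocefin (50 uM stock); A485 at plateau; no-enzyme column as blank.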
# [10] = HepG2 viability counterscreen (readout 1: protease activity) against the NCATS DSHEA and TCM libraries (AID 1794841);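 note: cells exposed to compounds for about 24 h before the protease read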
# How it was run: as §1
smiles,measurement,setting,value
COc1cccc2c1C(=O)c1c(O)c3c(c(O)c1C2=O)C[C@@](O)(C(=O)CO)C[C@@H]3O[C@H]1C[C@H](N)[C@H](O)[C@H](C)O1,Potency,[1],23 µM (active)
CCN(CC)C(=O)/C(C#N)=C/c1cc(O)c(O)c([N+](=O)[O-])c1,Potency,[2],inactive
C=C1C(=C/C=C2\CCC[C@]3(C)[C@@H]([C@H](C)/C=C/[C@@H](O)C4CC4)CC[C@@H]23)C[C@@H](O)C[C@@H]1O,Potency,[2],inactive
CCCCc1nc(Cl)c(CO)n1Cc1ccc(-c2ccccc2-c2nn[nH]n2)cc1,Potency,[2],inactive
CC(C)(C)NC(=O)[C@@H]1CN(Cc2cccnc2)CCN1C[C@@H](O)C[C@@H](Cc1ccccc1)C(=O)N[C@H]1c2ccccc2C[C@H]1O,Potency,[2],inactive
Nc1nc2ncc(CNc3ccc(C(=O)N[C@@H](CCC(=O)O)C(=O)O)cc3)nc2c(=O)[nH]1,outcome,[3],inactive
same,outcome,[4],inactive
same,outcome,[5],inactive
same,outcome,[6],inactive
NCCCC[C@H](N[C@@H](CCc1ccccc1)C(=O)O)C(=O)N1CCC[C@H]1C(=O)O,"activity change, negative = cytotoxicity",[2],-8.63% [at 8.35 µM] (inactive)
NC(=NCCCCCCN=C(N)/N=C(\N)Nc1ccc(Cl)cc1)/N=C(\N)Nc1ccc(Cl)cc1,activity,[7],-51.5%
same,activity,[8],-67.4%
same,Potency,[1],11.5 µM (active)
CC[C@H](C)C(=O)O[C@H]1CCC=C2C=C[C@H](C)[C@H](CC[C@@H]3C[C@@H](O)CC(=O)O3)[C@H]21,activity,[7],-8.02%
same,activity,[8],-5.04%
same,outcome,[9],inactive
CCCCCCCCCCCCCCCCOP(=O)([O-])OCC[N+](C)(C)C,"activity change, negative = cytotoxicity",[2],-18.3% [at 8.35 µM] (inactive)
same,outcome,[1],inactive [at 8.33 µM]
O=c1ccc2ccccc2o1,Potency,[2],inactive
same,Potency,[1],inactive
same,outcome,[3],inactive
same,outcome,[4],inactive
same,outcome,[5],inactive
same,outcome,[6],inactive
same,outcome,[10],inactive
C=CCc1ccc(O)c(OC)c1,outcome,[3],inactive
same,outcome,[4],inactive
same,outcome,[5],inactive
same,outcome,[6],inactive
same,outcome,[10],inactive
CC(C)C[C@H]1C(=O)N2CCC[C@H]2[C@]2(O)O[C@](NC(=O)[C@@H]3C=C4c5cccc6[nH]c(Br)c(c56)C[C@H]4N(C)C3)(C(C)C)C(=O)N12,activity,[7],-2.85%
same,activity,[8],4.08%
same,outcome,[9],inactive
CC(O)(P(=O)(O)O)P(=O)(O)O,"activity change, negative = cytotoxicity",[2],0.883% [at 8.35 µM] (inactive)
CC(C)(C)CC(C)(C)c1ccc(OCCOCC[N+](C)(C)Cc2ccccc2)cc1,activity,[7],-59.7%
same,activity,[8],-7.81%
CCCCC1=NC2(CCCC2)C(=O)N1Cc1ccc(-c2ccccc2-c2nn[nH]n2)cc1,Potency,[2],inactive
CC[C@@H](CO)NCCN[C@@H](CC)CO,Potency,[2],inactive
NCCC(O)(P(=O)(O)O)P(=O)(O)O,Potency,[2],inactive
CC1(C)O[C@@H]2[C@@H](CO[C@@]3(COS(N)(=O)=O)OC(C)(C)O[C@@H]23)O1,Potency,[2],inactive
same,Potency,[1],inactive
COc1cccc2c1C(=O)c1c(O)c3c(c(O)c1C2=O)C[C@@](O)(C(C)=O)C[C@@H]3O[C@H]1C[C@H](N)[C@H](O)[C@H](C)O1,Potency,[2],5.62 µM (active)
same,Potency,[1],5.78 µM (active)
C/C=C/c1ccc(OC)cc1,outcome,[3],inactive
same,outcome,[4],inactive
same,outcome,[5],inactive
same,outcome,[6],inactive
same,outcome,[10],inactive
Nc1ccc(C(=O)O)cc1,outcome,[3],inactive
same,outcome,[4],inactive
same,outcome,[5],inactive
same,outcome,[6],inactive
same,outcome,[10],inactive
